Assay results taken from PubChem BioAssay (EPA / NIEHS).
Calls of active or inactive are those of the source. Rule for the calls: active = hit-call score of the fitted dose curve at least 0.9, where 1 is the maximum; inactive = score below 0.9.

Assays:
[1] = read-out: Transforming growth factor beta 1 (TGFb1), TGFB1 (gene 7040); assay: BSK_KF3CT_TGFb1: BioMAP Diversity Plus: KF3CT Assay for Transforming growth factor beta 1 (TGFb1) Biomarker Activity (AID 2283072); conditions: primary human keratinocytes with fibroblasts; actives raise or lower the signal
How it was run: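 Primary human skin cells (keratinocytes, foreskin fibroblasts) were co-cultured, exposed to test chemical and sampled at 24 h. TGF-b1 levels were measured by ELISA and fitted bidirectionally relative to DMSO.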

[2] = read-out: C-C motif chemokine 2 (Homo sapiens) (UniProt P13500); assay: BSK_KF3CT_MCP1: BioMAP Diversity Plus: KF3CT Assay for Monocyte Chemoattractant Protein 1 (MCP1/CCL2) Biomarker Activity (AID 2283073); conditions: primary human keratinocytes with fibroblasts; actives raise or lower the signal
How it was run: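 ELISA read-out of MCP-1, 24 h post-dose, in primary human skin keratinocytes co-cultured with fibroblasts. Parallel SRB staining monitors cytotoxicity; changes fitted both directions relative to DMSO.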

[3] = read-out: Matrix Metallopeptidase 9 (MMP9), MMP9 (gene 4318); assay: BSK_KF3CT_MMP9: BioMAP Diversity Plus: KF3CT Assay for Matrix Metallopeptidase 9 (MMP9) Biomarker Activity (AID 2283074); conditions: primary human keratinocytes with fibroblasts; actives raise or lower the signal
How it was run: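 Human keratinocyte/foreskin fibroblast co-culture; compound added; 24 h; MMP-9 by ELISA; bidirectional fit vs DMSO baseline.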

[4] = read-out: urokinase plasminogen activator (uPA), PLAU (gene 5328); assay: BSK_KF3CT_uPA: BioMAP Diversity Plus: KF3CT Assay for urokinase plasminogen activator (uPA) Biomarker Activity (AID 2283075); conditions: primary human keratinocytes with fibroblasts; actives raise or lower the signal
How it was run: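 ELISA readout of uPA, analyzed for signal gain or loss relative to DMSO, from a human primary keratinocyte–foreskin fibroblast co-culture measured 24 h after chemical treatment.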

CD40, CD40 (gene 958) [5] = assay: BSK_LPS_CD40: BioMAP Diversity Plus: LPS Assay for CD40 Biomarker Activity (AID 2283076); conditions: primary human HUVEC with PBMC; actives raise or lower the signal
How it was run: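 In the LPS system of human endothelial cells with peripheral blood mononuclear cells, CD40 levels were read by ELISA 24 h post-treatment. Signal changes in either direction were fitted against the DMSO baseline, with parallel SRB protein staining.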

[6] = read-out: E-selectin (Homo sapiens) (UniProt P16581); assay: BSK_LPS_Eselectin: BioMAP Diversity Plus: LPS Assay for Eselectin Biomarker Activity (AID 2283077); conditions: primary human HUVEC with PBMC; actives raise or lower the signal
How it was run: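 E-selectin ELISA on LPS-stimulated endothelial cell/PBMC co-cultures, read 24 h post-treatment; gains and losses fitted against DMSO. Parallel SRB staining (0.1% SRB after 10% TCA fixation, 560 nm) flags overt cytotoxicity.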

[7] = read-out: Interleukin-8 (IL8), CXCL8 (gene 3576); assay: BSK_LPS_IL8: BioMAP Diversity Plus: LPS Assay for Interleukin-8 (IL8) Biomarker Activity (AID 2283078); conditions: primary human HUVEC with PBMC; actives raise or lower the signal
How it was run: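 ELISA read-out of IL-8 after 24 h chemical treatment of LPS-activated endothelial/PBMC human primary co-cultures. Changes either up or down relative to DMSO; overt cytotoxicity checked by sulforhodamine B staining in parallel wells.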

[8] = BSK_LPS_SRB: Viability Assessment in the BioMAP Diversity Plus: LPS Assay (AID 2283079); conditions: primary human HUVEC with PBMC;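 note: total protein by sulforhodamine B absorbance as a cytotoxicity measure; measured one day after compound addition; fitted in both directions against DMSO so loss or gain of signal counts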
How it was run: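 SRB viability endpoint: cells fixed with 10% TCA, stained with 0.1% SRB, read at 560 nm, 24 h post-dose. HUVEC/PBMC co-culture; signal change in either direction scored relative to DMSO.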

[9] = read-out: Interleukin-1 alpha (IL1a), IL1A (gene 3552); assay: BSK_LPS_IL1a: BioMAP Diversity Plus: LPS Assay for Interleukin-1 alpha (IL1a) Biomarker Activity (AID 2283080); conditions: primary human HUVEC with PBMC; actives raise or lower the signal
How it was run: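 Readout is IL-1a level by ELISA, 24 h post-dose, fitted as gain or loss relative to DMSO. System: LPS-activated human primary co-culture of vascular endothelium and peripheral blood mononuclear cells, with parallel SRB total-protein cytotoxicity.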

[10] = read-out: Monocyte Chemoattractant Protein-1 (MCP1), CCL2 (gene 6347); assay: BSK_LPS_MCP1: BioMAP Diversity Plus: LPS Assay for Monocyte Chemoattractant Protein-1 (MCP1) Biomarker Activity (AID 2283081); conditions: primary human HUVEC with PBMC; actives raise or lower the signal;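 for AC50: secreted MCP-1 protein quantified by ELISA in culture supernatant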
How it was run: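 Secreted MCP-1 read by ELISA at 24 h post-dosing in an LPS-activated co-culture of endothelial cells with peripheral blood mononuclear cells. Fits run in both directions, DMSO as baseline; parallel SRB staining tracks overt cytotoxicity.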

[11] = BSK_LPS_PGE2: BioMAP Diversity Plus: LPS Assay for Prostaglandin E2 (PGE2) Biomarker Activity (AID 2283082); conditions: primary human HUVEC with PBMC; actives raise or lower the signal
How it was run: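 LPS-activated HUVEC/PBMC co-culture; cmpd dosed, 24 h; PGE2 by ELISA; bidirectional fit vs DMSO; SRB (0.1%, TCA-fixed, 560 nm) in parallel plates for overt cytotox.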

[12] = read-out: Macrophage colony-stimulating factor (MCSF), CSF1 (gene 1435); assay: BSK_LPS_MCSF: BioMAP Diversity Plus: LPS Assay for Macrophage colony-stimulating factor (MCSF) Biomarker Activity (AID 2283083); conditions: primary human HUVEC with PBMC; actives raise or lower the signal
How it was run: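 Bidirectional fitting against DMSO was applied to M-CSF levels read by ELISA at 24 h post-dose. The system pairs human umbilical vein endothelium with peripheral blood mononuclear cells; parallel SRB staining tracked cytotoxicity.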

[13] = read-out: Tissue Factor, F3 (gene 2152); assay: BSK_LPS_TissueFactor: BioMAP Diversity Plus: LPS Assay for Tissue Factor Biomarker Activity (AID 2283084); conditions: primary human HUVEC with PBMC; actives raise or lower the signal
How it was run: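 Compound was added to an endothelial cell/PBMC co-culture, and after 24 h tissue factor (CD142) was read by ELISA. Gain or loss of signal was fitted against a DMSO baseline, and parallel SRB staining (560 nm) tracked overt cytotoxicity.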

[14] = read-out: Tumor necrosis factor (Homo sapiens) (UniProt P01375); assay: BSK_LPS_TNFa: BioMAP Diversity Plus: LPS Assay for Tumour Necrosis Factor alpha (TNFa) Biomarker Activity (AID 2283085); conditions: primary human HUVEC with PBMC; actives raise or lower the signal
How it was run: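 Read-out is ELISA of TNFa in primary human endothelial cell–PBMC co-cultures at 24 h after compound. Activity in either direction was fitted against DMSO.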

[15] = read-out: Vascular cell adhesion molecule 1 (VCAM1), VCAM1 (gene 7412); assay: BSK_LPS_VCAM1: BioMAP Diversity Plus: LPS Assay for Vascular cell adhesion molecule 1 (VCAM1) Biomarker Activity (AID 2283086); conditions: primary human HUVEC with PBMC; actives raise or lower the signal
How it was run: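 HUVEC + PBMC co-culture, LPS system; compound 24 h; VCAM-1 by ELISA; bidirectional fit vs DMSO control; parallel SRB (0.1%, TCA-fixed, 560 nm) for cytotoxicity.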

CD38, CD38 (gene 952) = assay: BSK_SAg_CD38: BioMAP Diversity Plus: SAg Assay for CD38 Biomarker Activity (AID 2283087); conditions: primary human HUVEC with PBMC; actives raise or lower the signal
How it was run: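 Human HUVEC plus PBMC co-culture stimulated with superantigen; CD38 measured by ELISA 24 h after chemical dosing. Fluorescence read-out, bidirectional fit against DMSO; cytotoxicity tracked in parallel by SRB and Alamar Blue.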

CD40, CD40 (gene 958) [16] = assay: BSK_SAg_CD40: BioMAP Diversity Plus: SAg Assay for CD40 Biomarker Activity (AID 2283088); conditions: primary human HUVEC with PBMC; actives raise or lower the signal
How it was run: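 CD40 is measured by fluorescence ELISA in an endothelial/PBMC primary human co-culture at 24 h post-dose. Fitting is bidirectional, DMSO baseline. Parallel SRB staining (560 nm) flags cytotoxicity.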

CD69, CD69 (gene 969) = assay: BSK_SAg_CD69: BioMAP Diversity Plus: SAg Assay for CD69 Biomarker Activity (AID 2283089); conditions: primary human HUVEC with PBMC; actives raise or lower the signal;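 for AC50: cell surface CD69 protein quantified by ELISA with fluorescence detection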
How it was run: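 Primary human vascular co-culture (umbilical vein endothelium with peripheral blood mononuclear cells) exposed to test chemical for 24 h. CD69 levels quantified by fluorescence ELISA; DMSO served as negative control for bidirectional fitting.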

[17] = read-out: E-selectin (Homo sapiens) (UniProt P16581); assay: BSK_SAg_Eselectin: BioMAP Diversity Plus: SAg Assay for Eselectin Biomarker Activity (AID 2283091); conditions: primary human HUVEC with PBMC; actives raise or lower the signal
How it was run: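 Cell-surface E-selectin is read by ELISA at 24 h in the SAg co-culture of HUVEC and PBMC. Curves are fitted in both directions relative to DMSO. Parallel SRB total-protein staining tracks overt toxicity.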

[18] = read-out: Monocyte Chemoattractant Protein-1 (MCP1), CCL2 (gene 6347); assay: BSK_SAg_MCP1: BioMAP Diversity Plus: SAg Assay for Monocyte Chemoattractant Protein-1 (MCP1) Biomarker Activity (AID 2283090); conditions: primary human HUVEC with PBMC; actives raise or lower the signal
How it was run: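 MCP-1 levels in the endothelial–PBMC SAg co-culture were quantified by ELISA at 24 h post-dosing; both increases and decreases versus DMSO scored. Cytotoxicity monitored by SRB total protein in parallel cultures.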

Measured: AC50

Sequence of Tumor necrosis factor (Homo sapiens) (P01375 whole entry, looked up): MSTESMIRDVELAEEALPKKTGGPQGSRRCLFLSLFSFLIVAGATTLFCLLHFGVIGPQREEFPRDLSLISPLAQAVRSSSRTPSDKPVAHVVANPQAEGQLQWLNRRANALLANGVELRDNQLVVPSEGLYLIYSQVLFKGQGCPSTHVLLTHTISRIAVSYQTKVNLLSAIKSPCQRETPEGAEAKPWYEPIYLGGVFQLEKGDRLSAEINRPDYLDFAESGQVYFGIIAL
Sequence of E-selectin (Homo sapiens) (P16581 whole entry, looked up): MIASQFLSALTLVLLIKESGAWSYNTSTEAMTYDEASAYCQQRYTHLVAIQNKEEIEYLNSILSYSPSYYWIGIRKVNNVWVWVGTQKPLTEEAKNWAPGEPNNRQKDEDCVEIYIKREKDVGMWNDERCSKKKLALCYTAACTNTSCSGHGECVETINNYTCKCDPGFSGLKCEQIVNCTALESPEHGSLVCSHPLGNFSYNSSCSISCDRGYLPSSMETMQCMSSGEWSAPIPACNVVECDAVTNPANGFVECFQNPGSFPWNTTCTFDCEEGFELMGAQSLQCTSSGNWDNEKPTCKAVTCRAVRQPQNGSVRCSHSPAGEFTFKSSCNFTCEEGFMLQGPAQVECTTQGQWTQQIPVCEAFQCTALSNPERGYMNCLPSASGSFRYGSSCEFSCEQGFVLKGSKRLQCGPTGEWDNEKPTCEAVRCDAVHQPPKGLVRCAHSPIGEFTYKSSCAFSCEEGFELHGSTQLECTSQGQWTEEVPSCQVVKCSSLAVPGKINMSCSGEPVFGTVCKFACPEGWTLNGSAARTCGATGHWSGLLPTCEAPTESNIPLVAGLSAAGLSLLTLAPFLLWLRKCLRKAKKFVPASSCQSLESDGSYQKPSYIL

C=CC(=C)CC/C=C(\C)CCC=C(C)C
not listed: [18]
inactive: all other assays above

COc1cc(OC)nc(NC(=O)NS(=O)(=O)Nc2ccccc2C(=O)N(C)C)n1
active: [7] 0.055 µM | [9] 0.0637 µM
not listed: [18]
inactive: all other assays above

N=C(N)c1ccc(OCCCCCOc2ccc(C(=N)N)cc2)cc1
active: [7] 12.7 µM | [9] 17.5 µM | [12] 13.5 µM | CD69, CD69 (gene 969) 1.21 µM
inactive: all other assays above

O=C(CCCN1CCC(O)(c2ccc(Cl)cc2)CC1)c1ccc(F)cc1
active: [6] 1.67 µM | [10] 29 µM | [13] 20 µM
not listed: [18]
inactive: all other assays above

CCCCC(CC)C(=O)OCCOCCOCCOCCOC(=O)C(CC)CCCC (stereo unspecified)
active: [12] 20 µM
not listed: [18]
inactive: all other assays above

Cc1ccc(N=Nc2c(O)ccc3ccccc23)c(C)c1
active: [13] 7.3 µM
inactive: all other assays above
